Measured values from PubChem BioAssay (NCATS).
Inconclusive results are not listed. The source made the active and inactive calls. Calls come from the whole dose curve; as a rule, active = well fitted cell-killing curve with a large enough effect; inconclusive = small, poorly fitted or top-dose-only effect, or effect the other way; inactive = no such curve, though single readings can be large or run the other way. Residues, ends and D or L forms follow the SMILES beside them. *: point of attachment. Cbz = O=C(OCc1ccccc1)*

Test: qHTS of pediatric cancer cell lines to identify multiple opportunities for drug repurposing: Confirmatory screen for OHS-50 cells (AID 1347128);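 note: compound exposure lasted 48 h at 37 degrees C; nearly all actives have a fitted effect of over 55% in size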
Settings: OHS-50 osteosarcoma cells viability; series mostly up to 45.9 µM
Excerpt: Drug repurposing or repositioning has been offered as a strategy for drug development in oncology programs. This approach has special potential for childhood cancers and other rare or orphan diseases, where the expected return on new drug development has been a disincentive to pharmaceuticals.
In this project we exploit the poly-pharmacology of drugs to discover new indications via phenotypic screening of a panel of 19 well-characterized cell lines derived from solid tumors seen in children and adolescents. The goal is to identify approved drugs with previously unrecognized anticancer properties that has the potential to reveal new mechanisms and biological processes involved in carcinogenesis or drug resistance. We employed a titration-based paradigm (quantitative high-throughput screening or qHTS), where all compounds were tested at multiple concentrations for their effect on cell viability. Concentration-response curves (CRCs) were derived directly from the primary screen, and both potency and efficacy values were used to identify compounds with robust bioactivity profiles. We screened the NIH Chemical Genomics Center (NCGC) Pharmaceutical Collection (NPC) and Mechanism Interrogation Plate (MIPE) small molecule collections of approved and investigational compounds against these cell lines; and measured metabolically active cells after 48 hours of compound treatment as a proxy for cell viability.
Assay Submitter: Nathalia J. Martinez, National Center for Advancing Translational Sciences, National Institutes of Health, Rockville, MD, USA; email: natalia.martinez@nih.gov
[1] Shen, M et al. Quantitative high-throughput phenotypic screening of pediatric cancer cell lines identifies multiple opportunities for drug repurposing. Oncotarget 2017 Dec 19;9(4):4758-4772. PMID 29435139.
The cells were obtained from University of North Carolina (UNC), Pediatric Preclinical Testing Program (PPT), and Coriell Institute (CI).
qHTS cell viability assay:
Cells were assayed in growth media at a density of 500-1,000 cells/well. Five microliters of cells were dispensed into 1,536-well, white, solid-bottom, TC-treated plates (Greiner Bio One) using a multidrop dispenser and incubated at 37 degrees C, 5% CO2, under a humidified atmosphere for 5 hours. Twenty-three nanoliters of compounds and controls (neutral control DMSO or positive control bortezomib at final concentration of 2.3 µM) were subsequently transferred by Kalypsys pintool. For primary screens, the MIPE collection was tested at 11-point dilutions (final concentrations range from 0.78 nM to 46 µM) and the NPC collection at 8-point dilutions (final concentrations range from 0.59 nM to 46 µM). Compounds tested in follow-up screens were assayed at 11-point dilutions. Cells were incubated for 48 hours, followed by addition of 3 µL of CellTiter-Glo (Promega). After a 15 min incubation at room temperature, samples were analyzed for luminescence intensity using a ViewLux High-throughput CCD imager equipped with clear filters.
Potency is the fitted concentration of half-maximal effect.

Question: For `CN[C@@H]1C[C@H]2O[C@@](C)([C@H]1OC)n1c3ccccc3c3c4c(c5c6ccccc6n2c5c31)C(=O)N[C@H]4O`, which Potency is on record?
Answer: 0.585 µM (active)

Question: With `C=CC(=O)Nc1ccc2ncnc(Nc3ccc(OCc4cccc(F)c4)c(Cl)c3)c2c1` as the compound, how does the Potency read?
Answer: 6.57 µM (active)

Question: For `CC(C)N1[N]C(=C2C=c3cc(O)ccc3=N2)c2c(N)ncnc21`, which Potency is on record?
Answer: 5.22 µM (active)

Question: Which Potency does the source give for `COc1cc(C[C@@H](CO)[C@H](CO)Cc2ccc(O)c(OC)c2)ccc1O` here?
Answer: inactive

Question: Which Potency does the source give for `CC(=O)[C@]1(O)Cc2c(O)c3c(c(O)c2[C@@H](O[C@H]2C[C@H](N)[C@@H](O)[C@H](C)O2)C1)C(=O)c1ccccc1C3=O` here?
Answer: 1.31 µM (active)

Question: Which Potency does the source give for `CS[C@H]1SC[C@@H]2C(=O)N(C)[C@H](C(C)C)C(=O)OC[C@H](NC(=O)c3cnc4ccccc4n3)C(=O)N[C@H](C)C(=O)N(C)[C@@H]1C(=O)N(C)[C@H](C(C)C)C(=O)OC[C@H](NC(=O)c1cnc3ccccc3n1)C(=O)N[C@H](C)C(=O)N2C` here?
Answer: 0.0147 µM (active)

Question: For `Cc1cnc(Nc2ccc(N3CCN(C)CC3)cc2)nc1Nc1cccc(S(=O)(=O)NC(C)(C)C)c1`, which Potency is on record?
Answer: 2.93 µM (active)

Question: With `CC(=O)SCC(Cc1ccccc1)C(=O)NCC(=O)OCc1ccccc1` (stereo not given) as the compound, how does the Potency read?
Answer: inactive

Question: Which Potency does the source give for `CC(C)C[C@@H](C=O)NC(=O)[C@H](CC(C)C)NC(=O)[C@H](CC(C)C)NC(=O)OCc1ccccc1` (Cbz-Leu-Leu-Leu-aldehyde) here?
Answer: 0.928 µM (active)

Question: Which Potency does the source give for `Cc1ncc(-c2ccnc(Nc3ccc(S(C)(=O)=O)cc3)n2)n1C(C)C` here?
Answer: 3.29 µM (active)

Question: For `CCC(C=C[C@@H]1OC(=O)C=C[C@H]1C)=C[C@H](C)CC=CC(C)=C[C@@H](C)C(=O)[C@@H](C)[C@H](O)[C@@H](C)CC(C)=CC(=O)O`, which Potency is on record?
Answer: 0.0161 µM (active)

Question: Which Potency does the source give for `COc1cccc2c1C(=O)c1c(O)c3c(c(O)c1C2=O)C[C@@](O)(C(=O)CO)C[C@H]3O[C@H]1C[C@H](N)[C@H](O)[C@H](C)O1` here?
Answer: 2.61 µM (active)

Question: With `COc1ccc(Nc2cc(-c3cnc(N)nc3)nc(N3CCOCC3)n2)cn1` as the compound, how does the Potency read?
Answer: 6.57 µM (active)

Question: Which Potency does the source give for `CC(N[C@H]1CCCC[C@H]1NC(=O)c1ccc(Cl)cc1)c1cccc2ccccc12` (stereo not given in full) here?
Answer: 20.8 µM (active)

Question: For `COc1cccc2c1C(=O)c1c(O)c3c(c(O)c1C2=O)C[C@@](O)(C(C)=O)C[C@H]3O[C@H]1C[C@H](N)[C@H](O)[C@H](C)O1`, which Potency is on record?
Answer: 2.08 µM (active)

Question: Which Potency does the source give for `COC1=C2C[C@@H](C)C[C@H](OC)[C@@H](O)[C@@H](C)C=C(C)[C@H](OC(N)=O)[C@@H](OC)C=CC=C(C)C(=O)NC(=CC1=O)C2=O` here?
Answer: 4.65 µM (active)

Question: Which Potency does the source give for `CCC(C(=O)O)C1CCC(C)C(C(C)C(O)C(C)C(=O)C(CC)C2OC3(C=CC(O)[C@@]4(CC[C@](C)(C5CC[C@@](O)(CC)C(C)O5)O4)O3)C(C)CC2C)O1` (stereo not given in full) here?
Answer: 0.369 µM (active)

Question: With `FC(F)c1nc2ccccc2n1-c1nc(N2CCOCC2)nc(N2CCOCC2)n1` as the compound, how does the Potency read?
Answer: 1.65 µM (active)

Question: With `O=C(NCc1ccccc1)[C@H](Cc1ccccc1)NC(=O)[C@@H]1O[C@@H]1C(=O)NCCc1ccc(O)cc1` as the compound, how does the Potency read?
Answer: inactive

Question: For `Cn1cc(CNCC2CCN(c3ncc(C(=O)NO)cn3)CC2)c2ccccc21`, which Potency is on record?
Answer: 0.131 µM (active)

Question: With `C[C@@]12C(=O)OC(=O)[C@@]1(C)C1CCC2O1` as the compound, how does the Potency read?
Answer: 4.65 µM (active)

Question: Which Potency does the source give for `CC(=O)NCC(=O)N1[C@H]2CC[C@H]1c1cc(Nc3ncc(C(F)(F)F)c(NC4CCC4)n3)ccc12` here?
Answer: 2.61 µM (active)

Question: Which Potency does the source give for `C=CC(=O)N1CCc2ccc(-n3c(=O)ccc4cnc5ccc(-c6cnn(C)c6)cc5c43)cc21` here?
Answer: 7.37 µM (active)

Question: Which Potency does the source give for `C=CCNC1=C2C[C@@H](C)C[C@H](OC)[C@@H](O)[C@@H](C)C=C(C)[C@H](OC(N)=O)[C@@H](OC)C=CC=C(C)C(=O)NC(=CC1=O)C2=O` here?
Answer: 11.7 µM (active)

Question: With `O=C1NC(=O)C(=Cc2ccc3nccc(-c4ccncc4)c3c2)S1` as the compound, how does the Potency read?
Answer: 7.37 µM (active)

Question: Which Potency does the source give for `CCN(CC)CCNC(=O)c1c(C)[nH]c(C=C2C(=O)Nc3ccc(F)cc32)c1C` here?
Answer: 10.7 µM (active)

Question: For `Oc1ccc(-c2ccc(-c3cc(Nc4cccc(CNC5CC5)c4)n[nH]3)cc2)c(O)c1`, which Potency is on record?
Answer: 1.47 µM (active)

Question: Which Potency does the source give for `CC(C=CC(=O)NO)=C[C@@H](C)C(=O)c1ccc(N(C)C)cc1` here?
Answer: 1.47 µM (active)

Question: Which Potency does the source give for `C#CCC(Cc1cnc2nc(N)nc(N)c2n1)c1ccc(C(=O)N[C@@H](CCC(=O)O)C(=O)O)cc1` (stereo not given in full) here?
Answer: 0.0414 µM (active)

Question: Which Potency does the source give for `CC(C)C[C@H](NC(=O)CNC(=O)c1cc(Cl)ccc1Cl)B1OC(=O)CC(CC(=O)O)(C(=O)O)O1` (stereo not given in full) here?
Answer: 0.585 µM (active)

Question: With `Cc1ccc([N+](=O)[O-])cc1S(=O)(=O)N(C)N=Cc1cnc2ccc(Br)cn12` as the compound, how does the Potency read?
Answer: 0.465 µM (active)

Question: For `CCS(=O)(=O)Nc1ccc2[nH]c(O)c(C(=Nc3ccc(CN4CCCCC4)cc3)c3ccccc3)c2c1`, which Potency is on record?
Answer: 5.22 µM (active)

Question: Which Potency does the source give for `CN[C@H]1[C@@H](O)[C@@H]2O[C@@H]3O[C@H](C)CC(=O)[C@]3(O)O[C@@H]2[C@@H](NC)[C@H]1O` here?
Answer: inactive

Question: Which Potency does the source give for `CCCCC(=O)O[C@]1(C(=O)CO)[C@@H](C)C[C@H]2[C@@H]3CCC4=CC(=O)C=C[C@]4(C)[C@@]3(F)[C@@H](O)C[C@@]21C` here?
Answer: inactive

Question: With `Nc1nc2c(c(=O)[nH]1)N(C=O)[C@H](CNc1ccc(C(=O)N[C@@H](CCC(=O)O)C(=O)O)cc1)CN2` as the compound, how does the Potency read?
Answer: inactive

Question: With `Cn1cnc(=N)c2[nH]cnc21` as the compound, how does the Potency read?
Answer: inactive

Question: With `CC(C=CC1=C(C)CCCC1(C)C)=CC=CC(C)=CC(=O)Nc1ccc(O)cc1` as the compound, how does the Potency read?
Answer: 42.7 µM (active)

Question: For `CC1(C)O[C@@H]2C[C@H]3[C@@H]4CCC5=CC(=O)C=C[C@]5(C)[C@@H]4[C@@H](O)C[C@]3(C)[C@]2(C(=O)CO)O1`, which Potency is on record?
Answer: inactive

Question: For `Oc1cc(-c2nc(-c3ccccc3)[nH]c2-c2ccncc2)ccc1Cl`, which Potency is on record?
Answer: 18.5 µM (active)

Question: Which Potency does the source give for `C=CC(=O)Nc1cccc(Nc2nc(NC3CCC(N(C)C)CC3)nc3c2ncn3C(C)C)c1` (stereo not given) here?
Answer: 2.08 µM (active)
